Records with an inconclusive call do not appear. Active and inactive are the calls of the source. The calls were made as follows: active = hit-call score of the fitted dose curve at least 0.9, where 1 is the maximum; inconclusive = response in the unintended direction; inactive = score below 0.9.
The compounds below were run on ABC Transporter (ABCB11), ABCB11 (gene 8647) (assay: CLD_ABCB11_6hr: CellzDirect (CLD) Gene Expression Assay for ABC Transporter (ABCB11) at 6 hours (AID 2283675);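 also: hits raise ABCB11 mRNA level so AC50 marks induction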).
Method: CLD_6hr is a cell-based, multiplexed-readout assay that uses hepatocyte, a human liver primary cell, with measurements taken at 6 hours after chemical dosing in a 96-well plate.CLD_ABCB11_6hr is one of 16 assay component(s) measured or calculated from the CLD_6hr assay. It is designed to make measurements of mRNA induction, a form of inducible reporter, as detected with chemiluminescence signals by Quantitative Nuclease Protection Assay (qNPA) technology.Data from the assay component CLD_ABCB11_6hr was analyzed at the endpoint, CLD_ABCB11_6hr, in the positive analysis fitting direction relative to DMSO as the negative control and baseline of activity. Using a type of inducible reporter, gain-of-signal activity can be used to understand changes in the reporter gene as they relate to the gene ABCB11. Furthermore, this assay endpoint can be referred to as a primary readout. To generalize the intended target to other relatable targets, this assay endpoint is annotated to the transporter intended target family, where subfamily is ABC transporter.
Human hepatocyte cultures were treated daily for two consecutive days with fresh dosing solutions containing appropriate concentrations of the 320 ToxCast chemicals (chemical identities were blinded to CellzDirect and other ToxCast collaborators), vehicle control (0.2% DMSO), and positive control inducers as summarized in Table 1. Due to the large number of treatment groups and chemicals examined, the ToxCast chemicals were divided into two groups (spanning two independent cultures of hepatocytes from separate donor preparations (Hu778: ToxCast plates 1 and 2; Hu776: ToxCast plates 3 and 4). Each preparation of human hepatocyte cultures was treated with respective vehicle control, medium only control, set of six positive controls/reference chemicals for the five hepatic receptor pathways, and a subset of eight of the ToxCast chemicals (indoxacarb, pyrithiobac-sodium, norflurazon, cyhalofop-butyl, methomyl, thiram, acetochlor, and propiconazole). These replicate data, coupled with internal replicates designed within the blinded ToxCast chemical library, provided additional data to evaluate interindividual differences between hepatocyte preparations and their potential impact on chemical profiles.Cell morphology and integrity were evaluated using phase-contrast microscopy as an indicator of hepatocyte cell health (Tyson & Green, 1987). Cultures for each treatment group (i.e., media, vehicle [0.2% DMSO], positive control inducers [multiple concentrations], and the ToxCast chemicals [multiple concentrations]) were observed and cell morphology was assessed relative to vehicle control cultures at each harvest time point (0, 6, 24, or 48 h). […] Images were evaluated at the conclusion of the study to assess changes in cell integrity and account for the effects of chemical exposure on uncharacteristic changes in concentration-dependent gene expression profiles. The results from these determinations of apparent cytotoxicity were annotated (yes/no) alongside the corresponding qNPA data for reference.At the conclusion of each treatment period, hepatocyte cultures (96-well) were washed with 1 volume of HBSS, lysed by addition of 25 ul ArrayPlate lysis buffer (HTG, Tucson, AZ), and 70 ul/well of Denaturation Oil, denatured by incubation at 95C for 10 min, and frozen at approximately -70C until analysis by nuclease protection assay (qNPA) (Roberts et al., 2007). For qNPA analysis, cell lysates were thawed at 50C for approximately 30 min, qNPA probes were added, and samples were incubated at 95C for 10 min to begin the detection process by denaturing the target RNA, dissociating the duplexes and secondary structure hybridization. At the conclusion of the hybridization period, S1 nuclease reagent was added to each sample to digest all nonprotected nucleotides at 50C for 60-90 min. […]

Compound | AC50 | outcome
N#Cc1c(Cl)c(Cl)c(Cl)c(C#N)c1Cl | 20 µM (active) | –
[2H]C1([2H])[n+]2ccccc2-c2cccc[n+]2C1([2H])[2H] | – | inactive
N#CN | – | inactive
CC[C@H](C)[C@H]1O[C@]2(C=C[C@@H]1C)C[C@@H]1C[C@@H](C/C=C(\C)[C@@H](O[C@H]3C[C@H](OC)[C@@H](O[C@H]4C[C@H](OC)[C@@H](O)[C@H](C)O4)[C@H](C)O3)[C@@H](C)/C=C/C=C3\CO[C@@H]4[C@H](O)C(C)=C[C@@H](C(=O)O1)[C@]34O)O2 (tested in a mixture with another compound) | 0.332 µM (active) | –
O=S1OCC2C(CO1)C1(Cl)C(Cl)=C(Cl)C2(Cl)C1(Cl)Cl (stereo unspecified) | – | inactive
CNC(=O)CSP(=S)(OC)OC | – | inactive
C[C@H]1[C@H](c2ccc(Cl)cc2)SC(=O)N1C(=O)NC1CCCCC1 | – | inactive
CCCN(CCOc1c(Cl)cc(Cl)cc1Cl)C(=O)n1ccnc1 | – | inactive
COC(=O)c1ccccc1S(=O)(=O)NC(=O)Nc1nc(C)nc(OC)n1 | – | inactive
Oc1cc(Cl)ccc1Oc1ccc(Cl)cc1Cl | – | inactive
O=C(NC(=O)c1c(F)cccc1F)Nc1ccc(OC(F)(F)C(F)OC(F)(F)F)c(Cl)c1 (stereo unspecified) | – | inactive
CC(C)(C)C(O)C(Oc1ccc(Cl)cc1)n1cncn1 (stereo unspecified) | – | inactive
O=S(=O)(O)C(F)(F)C(F)(F)C(F)(F)C(F)(F)C(F)(F)C(F)(F)C(F)(F)C(F)(F)F | – | inactive
CNC(=O)/C=C(\C)OP(=O)(OC)OC | – | inactive
CN1CSC(=S)N(C)C1 | – | inactive
COC(=O)c1ccccc1CS(=O)(=O)NC(=O)Nc1nc(OC)cc(OC)n1 | – | inactive
O=[N+]([O-])c1c(Cl)c(Cl)c(Cl)c(Cl)c1Cl | – | inactive
CCOCN(C(=O)CCl)c1c(C)cccc1CC | – | inactive

Compound | AC50 | outcome
CNC(=O)Oc1cccc(N=CN(C)C)c1 | – | inactive
COC(=O)c1ccccc1S(=O)(=O)NC(=O)N(C)c1nc(C)nc(OC)n1 | – | inactive
O=C1c2ccccc2C(=O)N1SC(Cl)(Cl)Cl | – | inactive
CCC(C)(NC(=O)c1cc(Cl)c(C)c(Cl)c1)C(=O)CCl (stereo unspecified) | – | inactive
Clc1ccccc1-c1nnc(-c2ccccc2Cl)nn1 | – | inactive
OCCOc1ccccc1 | – | inactive
CCC(C)Nc1c([N+](=O)[O-])cc(C(C)(C)C)cc1[N+](=O)[O-] (stereo unspecified) | – | inactive
CCN(CC)C(=O)SCc1ccc(Cl)cc1 | – | inactive
CCC(C)(C)C(=O)OC1=C(c2ccc(Cl)cc2Cl)C(=O)OC12CCCCC2 | – | inactive
CCS(=O)(=O)c1cccnc1S(=O)(=O)NC(=O)Nc1nc(OC)cc(OC)n1 | – | inactive
CC1(c2ccc(Oc3ccccc3)cc2)OC(=O)N(Nc2ccccc2)C1=O (stereo unspecified) | – | inactive
CCc1ccc(C(=O)NN(C(=O)c2cc(C)cc(C)c2)C(C)(C)C)cc1 | 20 µM (active) | –
O=C(Nc1ccccc1)Nc1cnns1 | – | inactive
O=C(O)C(F)(F)C(F)(F)C(F)(F)C(F)(F)C(F)(F)C(F)(F)C(F)(F)F | – | inactive
COP(=O)(OC)OC=C(Cl)Cl | – | inactive
CCCN(CCC)c1c([N+](=O)[O-])cc(C(F)(F)F)cc1[N+](=O)[O-] | – | inactive
O=[N+]([O-])/N=C1\NCCN1Cc1ccc(Cl)nc1 | – | inactive
CC1(C)C(C=C(Cl)Cl)C1C(=O)OC(C#N)c1ccc(F)c(Oc2ccccc2)c1 (stereo unspecified) | – | inactive

From PubChem BioAssay (EPA / NIEHS)
